Assay outcomes (PubChem)
Only some compounds are listed: those with a hit (about 2% of all), similar ones and a draw of the others.
Autophagy mod = autophagy modulators in MEF cells, primary screen, imaging, high-content, MEF GFP-LC3; MEF GFP-LC3 puncta imaging; test concentration mostly 10 µM; AID 463193, 2010; 190,000 compounds, 0.98% hits; calls only at 10 µM (by protocol);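 active means percentage of spot-positive cells more than 3 SD above its plate mean, without a fluorescence outlier flag or 80% toxicity; inconclusive means no clear call, values can overlap the other calls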;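 further: spot-positive cell cutoff set from DMSO-treated cells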
Insulin prom inh = inhibitors of insulin promoter-driven GFP, primary screen, imaging, TRM-6 cells (human fetal islet line), eGFP reporter, cell count; AID 1273, 2008; reporter expression induced with tamoxifen; 130,000 compounds, 0.9% hits; inhibition, % at 2 µM;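 active means inhibition above the mean plus 3 SD, with well images judged a real hit on visual review, cut at about 60% in these data, passing the limit was not always enough; inconclusive means inhibition over the cutoff but images rejected on review; inactive means inhibition not above the cutoff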
Ins promoter up = insulin promoter activators in MIN6 cells, imaging, high-content screening, mouse beta cells; MIN6 insulin promoter-GFP reporter; stronger effect = higher value; z-score at 5 µM; 190,000 compounds, 0.3% hits;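 active means z-score above 3 at 5 µM with at least 500 cells counted in the well; inconclusive means wells under 500 cells, flagged as cytotoxic or low count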
PERK inhibitor = block of dimerizer-induced PERK translation repression, primary screen, PERK inhibitor project, CHO PERK-DD cells, SEAP luminescence, HTS. inhibition, % at 5.6 µM. CHO PERK-DD fusion, SEAP luminescence translation reporter. Eukaryotic translation initiation factor 2-alpha kinase 3 (Homo sapiens), Q9NZJ5. 220,000 compounds, 0.17% hits. AID 1416, 2008;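 active means inhibition above the mean inhibition of all tested compounds plus 3 SD, set separately per screening campaign, cut at about 2.9% in these data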;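 further: PERK kinase domain activated by AP20187 dimerizer at 100 nM; 0% = DMSO with dimerizer and 100% = rapamycin at 8.4 µM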
eIF4E-4G inh = eIF4E–eIF4G protein interaction inhibitors, primary screen, biochemical, uHTS, TR-FRET, eIF4GI fragment. Eukaryotic translation initiation factor 4E (Mus musculus) + Eukaryotic translation …. TR-FRET eIF4E-eIF4GI(517-606) binding, 2 h. inhibition, % at 21.7 µM. 220,000 compounds, 0.37% hits. AID 782, 2007;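 active means inhibition above about 30%, limit read from the data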;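 further: 0% = full FRET control wells and 100% = background wells lacking eIF4GI fragment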
The depositor's hits bear a star; i = inactive; ? = inconclusive; . = not tested or not shown; + = active, no number; ! = a repeat was not active; [ ] = another dose, or the depositor's remark.

SMILES | Autophagy mod | Insulin prom inh | Ins promoter up | PERK inhibitor | eIF4E-4G inh
C=CCn1c(-c2ccoc2)n[nH]c1=S | i | 12.5 | -0.6 | 0.5 | 65.2*
OC1=C(O)c2nc3cc(F)ccc3nc21 | . | . | 0.59 | -0.9 | -10.9
CCc1ccc(NC(=S)NC(=O)CC(C)C)cc1 | i | -21.2 | 0.3 | 0.5 | 3.7
C=CCN1C(=O)C2(NNc3ccccc3O2)c2ccccc21 (centres undefined) | + | -102.7 | 0.54 | 0.1 | -10.3
Cc1ccc(S(=O)(=O)N2CCCC2C(=O)N(C)Cc2cccs2)cc1 (centres undefined) | i | -48.4 | 4.2* | 0.8 | 1.9
Cc1[nH]n(-c2ccccc2)c(=S)c1C=Nc1cccc([N+](=O)[O-])c1 | i | . | 0.33 | 0.2 | 54.8*
Oc1cc2c(cc1C(c1ccc(Cl)c(Cl)c1)N1CCCC1)OCO2 (centres undefined) | i | -21.1 | -0.44 | 1.6 | 37.8*
CCOC(=O)c1c(NC(=O)COC(=O)C2CC2C)sc(C)c1C (centres undefined) | i | . | 0.35 | 1.0 | -1.9
CCCN1Cc2cccc(C(=O)NC3CCCC3)c2C1=O | i | 93.8* | -0.54 | -1.1 | -0.2
COc1cc2c3nnc(-c4ccc(F)cc4)c-3cn(Cc3ccc(F)cc3)c2cc1OC | + | . | . | -0.5 | -1.0
CCOP(=O)(c1ccccc1)C(O)c1ccccc1 (centres undefined) | i | 3.3 | -0.1 | 0.7 | 2.2
O=C(CN1CCN(c2ccccc2O)CC1)NCCCc1ccccc1 | i | -40.0 | -0.04 | 0.0 | -0.2
CCSc1ncc(/C=N/Nc2ccc([N+](=O)[O-])cc2)n1C | + | -17.6 | -0.16 | -0.4 | 2.7
COc1cc(S(=O)(=O)Nc2ccc(C)cc2)ccc1N=Cc1c(C)[nH]n(-c2ccccc2)c1=O | i | 72.0* | 0.44 | 0.3 | 5.2
CCN(C(=O)c1nn(-c2ccc(OC)cc2)c(=O)c2c1c1ccccc1n2C)c1ccc(OC)cc1 | i | 0.0 | -0.62 | 0.6 | 1.8
CCC(C)N(C(=O)C(F)(F)F)C(C(=O)NC1CCCCC1)c1ccncc1 (centres undefined) | i | -52.4 | . | -0.6 | -2.5
COc1ccc(C2C3=C(N=C4SCC(=O)N42)c2ccccc2CC3)cc1 (centres undefined) | i | 71.0* | -1.88 | -0.2 | 10.6
Cc1occc1C(=O)Nc1c(F)c(F)c(F)c(F)c1F | i | -26.7 | . | -1.3 | 0.7
CC1=NOC(=O)/C1=C\c1ccc(-c2ccccc2Br)o1 | i | -14.3 | . | 1.0 | 3.0
O=C(NNC(=O)c1ccccc1)C(=O)N1CCCCC1 | i | . | 0.65 | 3.1* | 0.8
Cc1ccc(-n2c3c(c(=O)[nH]c2=O)C(C(F)(F)F)(C(F)(F)F)NC(=O)N3)cc1 | i | 11.4 | 3.01* | 0.6 | -0.3
Cc1c(C(=O)OC2CCCC2)[nH]c2c1C(=O)CC(c1ccco1)C2 (centres undefined) | + | -360.0 | 1.13 | -0.6 | 0.1
CC(=O)Nc1cccc(NC(C)=C(C#N)C#N)c1 | i | 17.9 | 0.42 | -0.2 | 6.1
Cc1cc(C)c2nc(N3CCCC(C(=O)NCCCN4CCOCC4)C3)sc2c1 (centres undefined) | i | 15.6 | -1.79 | -1.3 | 0.8
COc1cc2c3nnc(-c4ccc(F)cc4)c-3cn(Cc3ccccc3)c2cc1OC | + | . | . | 0.4 | -5.9
SMILES | Autophagy mod | Insulin prom inh | Ins promoter up | PERK inhibitor | eIF4E-4G inh
C/C=C(\C)C(=O)N1CC2(CC(c3cccc(NC(=O)CC(c4ccccc4)c4ccccc4)c3)=NO2)C[C@H]1C(N)=O (some centres undefined) | . | . | . | . | 88.2*
O=C(COc1ccc(/C=N/NC(=O)c2ccccc2)cc1)Nc1ccc([N+](=O)[O-])cc1 | i | 14.0 | . | 2.0 | -17.2
CC1CCC(C(C)C)C(OC(=O)Cn2c(-c3ccccc3)[n+](C)c3ccccc32)C1 (centres undefined) | +! | -43.3 | ? | -0.2 | -18.6
CC(C)(C)OC(=O)N/N=C/c1cccn1-c1ccc([N+](=O)[O-])cc1 | . | . | -0.57 | 0.5 | 1.0
COC(=O)CC1C(=O)NCCN1C(=O)CSc1nc2ccccc2c(=O)n1CC(C)C (centres undefined) | i | . | -1.95 | 1.1 | 2.0
CN(c1cccc(Cl)c1)S(=O)(=O)c1cccc(C(=O)NC2=NCCS2)c1 | i | -21.1 | 3.48* | -0.1 | 4.3
O=C(NCc1cccs1)c1ccc(N2CCCCC2)nc1 | i | 13.2 | 3.41* | -0.5 | 4.1
CCCCOc1ncnc2c1[nH]c1ccc(C)cc12 | . | . | -0.88 | 0.2 | -5.8
Cc1nc(N2CCc3ccccc3C2)[nH]c(=O)c1Cc1ccccc1 | i | . | 1.52 | 1.6 | 1.4
FC(F)(F)c1ccc2c(c1)nc1n2CCCC1 | i | 73.1* | 0.39 | 0.3 | 2.0
Cc1occc1C(=O)Nc1nn[nH]n1 | i | 91.9* | 0.65 | -0.3 | -10.8
O=C(CSc1ncn[nH]1)NC1CC2CCC1C2 (centres undefined) | + | 27.3 | 1.2 | -1.1 | -0.2
CCC(NC(=O)NCc1ccccc1)(C(F)(F)F)C(F)(F)F | i | 71.4* | 0.16 | 1.1 | -1.1
N=C1C(c2ccccc2)=C(O)CN1c1cccc(S(=O)(=O)NCc2ccco2)c1 | . | . | -0.09 | -0.1 | 1.8
COC(=O)c1c(C)cc(OC(C)=O)c(C)c1OC(C)=O | i | 7.1 | 0.12 | 2.5 | 33.4*
CC(C)Nc1nc(NC(C)C)nc(N(C)C#N)n1 | i | 77.4* | 1.51 | 0.4 | 3.4
O=C(c1cnn2c(C(F)(F)F)cc(-c3ccc(Br)cc3)nc12)N1CCOCC1 | i | 35.7 | 0.29 | 0.5 | 13.3
COC(=O)C1=C(C)NC2=C(C(=O)CCC2)C1c1ccc(-c2ccsc2C(=O)OC)o1 (centres undefined) | . | . | -0.16 | -0.6 | -2.9
COc1ccc(Cn2cc3c(-c4ccc(F)cc4)nnc-3c3cc(OC)c(OC)cc32)cc1 | i | . | -0.07 | -0.4 | -2.9
COc1c(F)c(F)c(C(=O)Nc2c(C)cc(Br)cc2C)c(F)c1F | i | . | 0.64 | -1.1 | 0.0
COc1ccc(C2=NOC(C(=O)NCc3cccs3)C2)cc1 (centres undefined) | + | -22.6 | -1.1 | 0.0 | -6.8
CC(C)c1ccc(CN2CC(C(=O)Nc3ccccc3)CC2=O)cc1 (centres undefined) | i | 75.0* | . | 0.8 | -0.3
COc1ccc(C(=O)N(C)c2c(C)n(C)n(-c3ccccc3)c2=O)cc1OC | + | 0.0 | 0.2 | 0.5 | -1.6
Cc1ccc(S(=O)(=O)NC(=O)c2ccc(-c3ccc(-c4ccccc4)cc3)o2)c(C)c1 | i | 66.7* | -0.39 | 1.0 | 0.8
CC1(C)N=C(N)NC(Nc2ccccc2)=N1 | i | 0.0 | -0.6 | 0.0 | -12.9
COc1cc2nc(SCc3c(C)noc3C)n(CCC3=CCCCC3)c(=O)c2cc1OC | + | . | 2.22 | 0.2 | 6.8
CN(Cc1ccccc1)C(=O)COC(=O)CCNC(=O)c1ccccc1Cl | i | . | -0.25 | 0.5 | 1.4
O=C(O)CCCNC(=O)Cc1ccccc1 | . | . | -0.17 | 1.5 | -11.0
COc1c(C)cc(C(=O)C2CCCN(C(=O)c3cccc(-n4cccn4)c3)C2)cc1C (centres undefined) | i | . | 0.19 | 0.5 | 0.4
COc1ccc(N=c2oc3c(OC)cccc3cc2C(=O)NCc2ccco2)cc1OC | + | . | -0.76 | -0.1 | -38.8
